PubChem BioAssay AID1159580 (chemical genetic matrix, 2015)
Out of some 5,500 compounds screened, about 2,000 (36%) were called active. About 18% were inconclusive and are not listed. Rule as the data show it: active = normalized growth mostly below about 0.91 (no sharp cut-off); inconclusive = no clear call, values can overlap the other calls; inactive = mostly above about 0.92. The list shows a part of the results.

Experiment: chemical genetic growth profiling, strain panel (AID 1159580);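 also: tested at 20 µM; growth read once vehicle control cultures reached saturation at 30 °C; 1 = growth at the plate median or of vehicle wells; lower values mean less growth of the strain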
Conditions: S. cerevisiae deletion strains, growth OD

Measured: normalized growth

FC(F)(F)C(Cl)Br (configuration not stated)
inactive: locus YAL021C, strain ccr4, stronger effect = lower value 1.02 | locus YAL026C, strain drs2, stronger effect = lower value 1.03 | locus YAL030W, strain snc1, stronger effect = lower value 1.02 | locus YBL061C, strain skt5, stronger effect = lower value 1.02 | locus YBR009C, strain hhf1, stronger effect = lower value 1.04 | locus YBR023C, strain chs3, stronger effect = lower value 1.03 | locus YBR171W, strain sec66, stronger effect = lower value 1.05 | locus YBR231C, strain swc5, stronger effect = lower value 1.03 | locus YBR279W, strain paf1, stronger effect = lower value 1.03 | locus YCL011C, strain gbp2, stronger effect = lower value 1.03 | locus YCL016C, strain dcc1, stronger effect = lower value 1.02 | locus YCL061C, strain MRC1, stronger effect = lower value 1.02 | locus YCL069W, strain vba3, stronger effect = lower value 1.02 | locus YCR088W, strain abp1, stronger effect = lower value 1.02 | locus YDL005C, strain med2, stronger effect = lower value 1.03 | locus YDL040C, strain nat1, stronger effect = lower value 1.02 | locus YDR001C, strain nth1, stronger effect = lower value 1.01 | locus YDR069C, strain doa4, stronger effect = lower value 1.02 | locus YDR137W, strain rgp1, stronger effect = lower value 1.07 | locus YDR159W, strain sac3, stronger effect = lower value 1.04 | locus YDR195W, strain ref2 1.05 | locus YDR297W, strain sur2, stronger effect = lower value 1.01 | locus YDR334W, strain swr1, stronger effect = lower value 1.02 | locus YDR335W, strain msn5, stronger effect = lower value 1.02 | locus YDR392W, strain spt3, stronger effect = lower value 1.01 | locus YEL003W, strain gim4, stronger effect = lower value 1.02 | locus YEL037C, strain rad23, stronger effect = lower value 0.997 | locus YEL061C, strain CIN8 (second series), stronger effect = lower value 1.02 | locus YER015W, strain faa2, stronger effect = lower value 1.02 | locus YER016W, strain bim1, stronger effect = lower value 1.04 | locus YER111C, strain swi4, stronger effect = lower value 1.03 | locus YER155C, strain BEM2 (second series), stronger effect = lower value 1.02 | locus YFR010W, strain ubp6, stronger effect = lower value 1.03 | locus YGL167C, strain pmr1, stronger effect = lower value 1.04 | locus YGL173C, strain kem1, stronger effect = lower value 1.02 | locus YGL227W, strain vid30, stronger effect = lower value 1.04 | locus YGL240W, strain doc1, stronger effect = lower value 1.02 | locus YGL253W, strain hxk2, stronger effect = lower value 1.02 | locus YHR013C, strain ard1, stronger effect = lower value 1.02 | locus YHR027C, strain rpn1, stronger effect = lower value 1.03 | locus YHR142W, strain chs7, stronger effect = lower value 1.03 | locus YJL092W, strain hpr5, stronger effect = lower value 1.01 | locus YJL095W, strain BCK1 (second series), stronger effect = lower value 1.01 | locus YJL115W, strain asf1, stronger effect = lower value 1.01 | locus YJL129C, strain trk1, stronger effect = lower value 1.06 | locus YJL154C, strain vps35, stronger effect = lower value 1.02 | locus YJL164C, strain tpk1, stronger effect = lower value 1.02 | locus YJL166W, strain qcr8, stronger effect = lower value 1.03 | locus YJL187C, strain SWE1, stronger effect = lower value 1.03 | locus YKL160W, strain elf1, stronger effect = lower value 1.02 | locus YKR026C, strain gcn3, stronger effect = lower value 1 | locus YKR091W, strain srl3, stronger effect = lower value 1.02 | locus YLL001W, strain dnm1, stronger effect = lower value 1.01 | locus YLL026W, stronger effect = lower value 1.02 | locus YLL041C, strain sdh2, stronger effect = lower value 1.02 | locus YLR027C, strain aat2, stronger effect = lower value 1.02 | locus YLR221C, strain rsa3, stronger effect = lower value 1.02 | locus YLR258W, strain gsy2, stronger effect = lower value 1.02 | locus YLR262C, strain YPT6 (second series), stronger effect = lower value 1.04 | locus YLR320W, strain mms22, stronger effect = lower value 1.03 | locus YLR342W, strain FKS1, stronger effect = lower value 1.02 | locus YLR357W, strain rsc2, stronger effect = lower value 1.07 | locus YLR370C, strain arc18, stronger effect = lower value 1.03 | locus YLR384C, strain iki3, stronger effect = lower value 1.02 | locus YML120C, strain ndi1, stronger effect = lower value 1.03 | locus YMR058W, strain fet3, stronger effect = lower value 1.02 | locus YMR125W, strain sto1, stronger effect = lower value 1.02 | locus YMR129W, stronger effect = lower value 1.03 | locus YMR205C, strain PFK2, stronger effect = lower value 1.03 | locus YMR231W, strain pep5, stronger effect = lower value 1.02 | locus YNL071W, strain lat1, stronger effect = lower value 1.03 | locus YNL209W, strain ssb2, stronger effect = lower value 1.02 | locus YNL248C, strain rpa49, stronger effect = lower value 1.03 | locus YNL322C, strain KRE1 (second series), stronger effect = lower value 1.02 | locus YNR049C, strain mso1, stronger effect = lower value 1.02 | locus YOR001W, strain rrp6, stronger effect = lower value 1.04 | locus YOR070C, strain gyp1, stronger effect = lower value 1.01 | locus YOR080W, strain dia2, stronger effect = lower value 1.02 | locus YOR083W, strain WHI5, stronger effect = lower value 1.01 | locus YOR106W, strain vam3, stronger effect = lower value 1.04 | locus YOR265W, strain rbl2, stronger effect = lower value 1.03 | locus YOR270C, strain vph1, stronger effect = lower value 1.08 | locus YOR290C, strain snf2, stronger effect = lower value 1.04 | locus YPL051W, strain arl3, stronger effect = lower value 1.04 | locus YPL078C, strain atp4, stronger effect = lower value 1.02 | locus YPL106C, strain sse1, stronger effect = lower value 1.02 | locus YPL240C, strain hsp82, stronger effect = lower value 1.02
